Measured values reported in PubChem BioAssay AID1347383 (Zoeller Lab, School of Medicine, Boston University, 2020).
Active and inactive are the calls of the source.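 The calls were made as follows: active = cell survival after UV exposure 2 SD above solvent-only control wells at 10 µM, confirmed on one or two repeats; inactive = the rest.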

Assay: cell survival after pyrene fatty acid photosensitization – ZR-82 cells, Analyticon library, screen 2, phospholipid biosynthesis inhibitor project, primary screen (AID 1347383);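 also: survival reflects blocked phospholipid synthesis cutting uptake of the phototoxic fatty acid; compound and fatty acid exposure 3 h then viability read next day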
Conditions: ZR-82 CHO cells, pyrene-fatty acid UV killing, CellTiter Blue; at 10 µM; peroxisome-deficient CHO-K1 variant; with DGAT-1, DGAT-2 and ACAT inhibitors

Row | Compound | outcome
1 | CC(C)(O)[C@@H]1CCC(C)([C@H]2CC[C@]3(C)[C@@H]2[C@H](O)CC2[C@@]4(C)CC[C@H](O)C(C)(C)[C@@H]4CC[C@]23C)O1 (stereo not given in full) | inactive
2 | COc1c(C)c2c(c(O)c1C/C=C(\C)CC/C=C(\C)CCC(=O)O)C(=O)OC2 | inactive
3 | CC(=O)C(C)C1OC(CCO)c2cc(C)ccc2C1C (stereo not given) | inactive
4 | COC(=O)CC(O)C1OC(c2ccccc2)C(O)C1O (stereo not given) | inactive
5 | C/C=C(/C)C(=O)OC1C2OC2C2(CO2)C2C3OC(=O)C(C)C3CCC12C (stereo not given) | inactive
6 | CC1=C[C@H]2[C@@H](CC1=O)[C@H](C)C[C@H](O)[C@H]2C(C)C | inactive
7 | CC/C=C\C/C=C\C/C=C\CCCCCCCC(=O)OCC(O)COC1OC(CO)C(O)C(O)C1O (stereo not given) | inactive
8 | C=C[C@@]12COC(=O)C(=C)[C@@H]1[C@@H](O)[C@H](C(=C)C(=O)OC)[C@@H](O)C2 | inactive
9 | C=C(CO)C1Cc2c(ccc3c(=O)c4c(oc23)COc2cc(O)c(OC)cc2-4)O1 (stereo not given) | inactive
10 | O=C(/C=C/c1ccc(O)cc1)c1ccc(O)cc1O | inactive
11 | Cc1ccc(C(C)C)c(O)c1 | inactive
12 | CC[C@H](CC[C@@H](C)[C@H]1CC[C@H]2[C@@H]3CC=C4C[C@@H](O)CC[C@]4(C)[C@H]3CC[C@]12C)C(C)C | inactive
13 | C/C=C(/COC(=O)/C(C)=C/C)C(=O)OC/C=C/c1ccc(OC)cc1 | inactive
14 | COc1ccc(Cc2nccc3cc(OC)c(OC)cc23)cc1OC | inactive
15 | C=C(C(=O)O)[C@@H]1CC[C@H](C)[C@@H]2CC(=O)C(C)=C2C1 | inactive
16 | C/C=C(/C)C(=O)OC1C(OC2(C)CCC3C(C4C(C)CCC42)C3(C)C)OC(C)C(O)C1O (stereo not given) | inactive
17 | O=C1CC(c2ccc(O)c(O)c2)Oc2cc(O)cc(O)c21 (stereo not given) | inactive
18 | CC1=C(CCCCC(=O)O)COC1=O | inactive
19 | CC(=O)O[C@H]1C[C@@]2(C)[C@@H](CC[C@H]3[C@@]4(C)C=CC(=O)[C@@H](C)[C@@H]4[C@H](O)C(=O)[C@@]32C)/C1=C(/CCC=C(C)C)C(=O)O | inactive
20 | COc1cc(O)c2c(=O)c(-c3ccc(O)cc3O[C@@H]3O[C@H](CO)[C@@H](O)[C@H](O)[C@H]3O)coc2c1 | inactive

Row | Compound | outcome
21 | Cc1c(O)cc(O)c2c1OC(c1ccccc1)CC2=O (stereo not given) | inactive
22 | COc1ccc2ccc(=O)oc2c1 | inactive
23 | CC1CC(O)/C=C/C(O)CCC(=O)Cc2c(Cl)c(O)cc(O)c2C(=O)O1 (stereo not given) | inactive
24 | CC(=O)Nc1ccccc1C(=O)O | inactive
25 | OC1CC(c2ccccc2)C(O)C(O)C1c1ccccc1 (stereo not given) | inactive
26 | O=C1c2ccc(O)cc2O[C@@H](c2ccc(O)c(O)c2)[C@@H]1O | inactive
27 | Oc1ccc([C@@H]2Oc3cc(O)cc(O)c3C[C@@H]2O)cc1 | inactive
28 | CC(O)C(O)/C=C/c1cccc(=O)o1 (stereo not given) | inactive
29 | CCCCCCOC1OC(COC2OCC(O)C(O)C2O)C(O)C(O)C1O (stereo not given) | inactive
30 | CC1=CC(=O)C2C(C)(C)CC(O)CC2(C)C1CO (stereo not given) | inactive
31 | CC1=CC2C3C(C(C)=C4C3[C@@](C)(O)CC[C@H]3[C@H](C)C(=O)O[C@H]43)C13C2[C@@](C)(O)CC[C@H]1[C@H](C)C(=O)O[C@@H]13 (stereo not given in full) | inactive
32 | CC(C)C(=O)C1(C(C)CC(=O)O)CCC(C)C(=O)C1 (stereo not given) | inactive
33 | C=C1C[C@H](O)C[C@]2(C)CC[C@@H](C(C)(C)O)CC12 (stereo not given in full) | inactive
34 | CC(=O)OC(C(=O)/C=C(\C)CCCC1=CC(=O)OC1)C(C)C (stereo not given) | inactive
35 | C=C(Oc1cccc(C(=O)O)c1)C(=O)O | inactive
36 | COc1cc2ccc(=O)oc2cc1OC | inactive
37 | CN(/C=C\c1ccccc1)C(=O)/C=C/c1ccccc1 | inactive
38 | CC1=CC(=O)CC(C)(C)[C@@]1(O)/C=C/C(C)=C/C(=O)O | inactive
39 | Cc1coc2c1CC1OC1(C)CCC1OC1(C)C2 (stereo not given) | inactive
40 | O=c1ccn(C2OC(CO)C(O)C2O)c(=O)[nH]1 (stereo not given) | inactive
